# From the supplement of paper PMC12282887
# ± gives the standard deviation of the averaged measurements.
# How the values were obtained:
# Test in all cases: promoter activity interaction Z-score (Lux/OD deviation from empty-vector control); higher = stronger promoter induction by the compound
# [1] = test system: E. coli BW25113 acrABp lux reporter
# Method in brief: (§1)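 Four 1:2 dilutions of each compound were tested in biological duplicates on E. coli BW25113 carrying low-copy luxCDABE promoter reporters, either wild type or deleted for one of three genes. Cultures of 40 µl LB Lennox in 384-well plates were kept at 37°C and read for OD600 and luminescence every 30 min for 12 h. Integration windows were 0–8 h for wild type and 1–9 h for deletion strains, and wells under 10% of the median growth value were discarded. The score is a Z-transformed residual of growth-normalised luminescence relative to a control fit.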
# [2] = test system: E. coli BW25113 micFp lux reporter
# Method in brief: as §1
# [3] = test system: E. coli BW25113 ompFp lux reporter
# Method in brief: as §1
# [4] = test system: E. coli BW25113 robp lux reporter
# Method in brief: as §1
# [5] = test system: E. coli BW25113 soxSp lux reporter
# Method in brief: as §1
# [6] = test system: E. coli BW25113 tolCp lux reporter
# Method in brief: as §1
# [7] = 23 µg/ml, genetic background: wild type
# [8] = 23 µg/ml, genetic background: ΔmarA
# [9] = 23 µg/ml, genetic background: Δrob
# [10] = 23 µg/ml, genetic background: ΔsoxS
# [11] = 46 µg/ml, genetic background: wild type
# [12] = 46 µg/ml, genetic background: ΔmarA
# [13] = 46 µg/ml, genetic background: Δrob
# [14] = 46 µg/ml, genetic background: ΔsoxS
# [15] = 92.1 µg/ml, genetic background: wild type
# [16] = 92.1 µg/ml, genetic background: ΔmarA
# [17] = 92.1 µg/ml, genetic background: Δrob
# [18] = 92.1 µg/ml, genetic background: ΔsoxS
# [19] = 184.2 µg/ml, genetic background: wild type
# [20] = 184.2 µg/ml, genetic background: ΔmarA
# [21] = 184.2 µg/ml, genetic background: Δrob
# [22] = 184.2 µg/ml, genetic background: ΔsoxS
smiles,measurement,setting,value
COc1cc(/C=C/C(=O)CC(=O)/C=C/c2ccc(O)c(OC)c2)ccc1O [Curcumin],promoter activity interaction Z-score,[1]; [7],-0.214 ± 0.21
same,promoter activity interaction Z-score,[1]; [8],1.82 ± 1
same,promoter activity interaction Z-score,[1]; [9],0.162 ± 0.49
same,promoter activity interaction Z-score,[1]; [10],0.139 ± 0.18
same,promoter activity interaction Z-score,[1]; [11],0.341 ± 0.83
same,promoter activity interaction Z-score,[1]; [12],1.2 ± 0.066
same,promoter activity interaction Z-score,[1]; [13],0.14 ± 0.34
same,promoter activity interaction Z-score,[1]; [14],0.0402 ± 0.48
same,promoter activity interaction Z-score,[1]; [15],0.529 ± 0.2
same,promoter activity interaction Z-score,[1]; [16],1.08 ± 0.031
same,promoter activity interaction Z-score,[1]; [17],0.869 ± 0.75
same,promoter activity interaction Z-score,[1]; [18],0.0855 ± 0.34
same,promoter activity interaction Z-score,[1]; [19],0.33 ± 0.052
same,promoter activity interaction Z-score,[1]; [20],1.06 ± 1.1
same,promoter activity interaction Z-score,[1]; [21],1.36 ± 1.6
same,promoter activity interaction Z-score,[1]; [22],0.0296 ± 0.41
same,promoter activity interaction Z-score,[2]; [7],-0.542 ± 0.23
same,promoter activity interaction Z-score,[2]; [8],0.217 ± 0.034
same,promoter activity interaction Z-score,[2]; [9],-0.24 ± 0.022
same,promoter activity interaction Z-score,[2]; [10],-0.0851 ± 0.53
same,promoter activity interaction Z-score,[2]; [11],-0.984 ± 0.24
same,promoter activity interaction Z-score,[2]; [12],0.275 ± 0.043
same,promoter activity interaction Z-score,[2]; [13],-0.0884 ± 0.0078
same,promoter activity interaction Z-score,[2]; [14],0.00161 ± 0.34
same,promoter activity interaction Z-score,[2]; [15],-0.158 ± 0.37
same,promoter activity interaction Z-score,[2]; [16],0.257 ± 0.096
same,promoter activity interaction Z-score,[2]; [17],-0.122 ± 0.094
same,promoter activity interaction Z-score,[2]; [18],-0.241 ± 0.17
same,promoter activity interaction Z-score,[2]; [19],-0.608 ± 0.096
same,promoter activity interaction Z-score,[2]; [20],0.122 ± 0.096
same,promoter activity interaction Z-score,[2]; [21],-0.251 ± 0.11
same,promoter activity interaction Z-score,[2]; [22],0.0295 ± 0.21
same,promoter activity interaction Z-score,[3]; [7],-0.638 ± 0.26
same,promoter activity interaction Z-score,[3]; [8],0.332 ± 0.5
same,promoter activity interaction Z-score,[3]; [9],0.137 ± 1.3
same,promoter activity interaction Z-score,[3]; [10],-0.824 ± 0.29
same,promoter activity interaction Z-score,[3]; [11],-0.568 ± 0.12
same,promoter activity interaction Z-score,[3]; [12],0.31 ± 0.57
same,promoter activity interaction Z-score,[3]; [13],0.208 ± 0.91
same,promoter activity interaction Z-score,[3]; [14],-0.0625 ± 1.2
same,promoter activity interaction Z-score,[3]; [15],-0.201 ± 0.71
same,promoter activity interaction Z-score,[3]; [16],-0.362 ± 0.33
same,promoter activity interaction Z-score,[3]; [17],0.836 ± 0.9
same,promoter activity interaction Z-score,[3]; [18],-0.27 ± 0.58
same,promoter activity interaction Z-score,[3]; [19],-0.368 ± 0.11
same,promoter activity interaction Z-score,[3]; [20],-0.675 ± 0.88
same,promoter activity interaction Z-score,[3]; [21],-0.647 ± 0.46
same,promoter activity interaction Z-score,[3]; [22],-0.351 ± 0.82
same,promoter activity interaction Z-score,[4]; [7],0.788 ± 0.71
same,promoter activity interaction Z-score,[4]; [8],1.07 ± 0.14
same,promoter activity interaction Z-score,[4]; [9],0.0477 ± 0.46
same,promoter activity interaction Z-score,[4]; [10],0.332 ± 0.6
same,promoter activity interaction Z-score,[4]; [11],0.38 ± 0.33
same,promoter activity interaction Z-score,[4]; [12],1.13 ± 0.87
same,promoter activity interaction Z-score,[4]; [13],0.606 ± 0.79
same,promoter activity interaction Z-score,[4]; [14],0.859 ± 0.5
same,promoter activity interaction Z-score,[4]; [15],0.913 ± 0.078
same,promoter activity interaction Z-score,[4]; [16],0.411 ± 0.0043
same,promoter activity interaction Z-score,[4]; [17],0.829 ± 1.5
same,promoter activity interaction Z-score,[4]; [18],-0.797 ± 0.19
same,promoter activity interaction Z-score,[4]; [19],-0.161 ± 0.49
same,promoter activity interaction Z-score,[4]; [20],0.0014 ± 0.21
same,promoter activity interaction Z-score,[4]; [21],0.959 ± 1.3
same,promoter activity interaction Z-score,[4]; [22],0.501 ± 0.48
same,promoter activity interaction Z-score,[5]; [7],-0.156 ± 0.019
same,promoter activity interaction Z-score,[5]; [8],0.209 ± 0.098
same,promoter activity interaction Z-score,[5]; [9],-0.0921 ± 0.039
same,promoter activity interaction Z-score,[5]; [10],0.264 ± 0.5
same,promoter activity interaction Z-score,[5]; [11],-0.559 ± 0.02
same,promoter activity interaction Z-score,[5]; [12],0.12 ± 0.11
same,promoter activity interaction Z-score,[5]; [13],-0.0695 ± 0.0052
same,promoter activity interaction Z-score,[5]; [14],0.244 ± 0.33
same,promoter activity interaction Z-score,[5]; [15],-0.204 ± 0.11
same,promoter activity interaction Z-score,[5]; [16],-0.148 ± 0.051
same,promoter activity interaction Z-score,[5]; [17],-0.206 ± 0.015
same,promoter activity interaction Z-score,[5]; [18],-0.186 ± 0.41
same,promoter activity interaction Z-score,[5]; [19],-0.42 ± 0.036
same,promoter activity interaction Z-score,[5]; [20],-0.399 ± 0.12
same,promoter activity interaction Z-score,[5]; [21],-0.341 ± 0.14
same,promoter activity interaction Z-score,[5]; [22],-0.153 ± 0.15
same,promoter activity interaction Z-score,[6]; [7],-0.731 ± 0.53
same,promoter activity interaction Z-score,[6]; [8],-0.0769 ± 0.49
same,promoter activity interaction Z-score,[6]; [9],-0.819 ± 0.47
same,promoter activity interaction Z-score,[6]; [10],0.356 ± 0.35
same,promoter activity interaction Z-score,[6]; [11],-0.815 ± 0.45
same,promoter activity interaction Z-score,[6]; [12],0.181 ± 0.66
same,promoter activity interaction Z-score,[6]; [13],-0.0696 ± 0.8
same,promoter activity interaction Z-score,[6]; [14],-0.467 ± 0.52
same,promoter activity interaction Z-score,[6]; [15],-0.469 ± 0.65
same,promoter activity interaction Z-score,[6]; [16],0.826 ± 0.17
same,promoter activity interaction Z-score,[6]; [17],-0.739 ± 0.063
same,promoter activity interaction Z-score,[6]; [18],0.259 ± 0.43
same,promoter activity interaction Z-score,[6]; [19],-0.549 ± 0.6
same,promoter activity interaction Z-score,[6]; [20],-0.037 ± 0.23
same,promoter activity interaction Z-score,[6]; [21],-0.376 ± 0.11
same,promoter activity interaction Z-score,[6]; [22],0.000633 ± 0.47
